Several values for one entry are separate records, joined by “and”; a condition that tells them apart may be missing. Equal values may be shown once. Results filed as inconclusive are left out. Values without a mark were called inactive. Activity calls are given as the source filed them. Calls come from the whole dose curve; as a rule, active = well fitted curve in the direction sought with a large enough effect; inconclusive = small, poorly fitted or top-dose-only effect, or another doubt; inactive = no such curve, though single readings can be large or run the other way.
Test: qHTS Assay for Identifying Gametocytocidal Compounds (AID 743244);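 for max response: actives lower the fluorescent signal which means gametocytes are killed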
Conditions: P. falciparum 3D7 stage III-V gametocytes, alamarBlue, 72 h; max response: hits give low values
Method in brief: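 Compounds are pinned into medium, gametocytes (stage III–V, 3D7, 20,000 cells/well) added, and plates held 72 h at 37 °C in 5% CO2. AlamarBlue follows for 24 h before fluorescence reading.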
% is set by controls: 0 for no effect and ±100 for the full control effect; potency is the fitted concentration of half-maximal effect.

| SMILES | max response | Potency |
| --- | --- | --- |
| C#C[C@]1(O)CC[C@H]2[C@@H]3CCC4=CC(=O)CC[C@@H]4[C@H]3CC[C@@]21CC | 6.28% |  |
| NC(=S)N/N=C/c1cccnc1 | -11.6% |  |
| CCN(CC)CCNC(=O)c1cc(Br)c(N)cc1OC | -8.23% |  |
| c1ccc(CC2=NCCN2)cc1 | -3.06% |  |
| CC1CCc2c(N3CCC(O)CC3)c(F)cc3c(=O)c(C(=O)O)cn1c23 (centres undefined) | 21.4% |  |
| O=C1C(CCS(=O)c2ccccc2)C(=O)N(c2ccccc2)N1c1ccccc1 (centres undefined) |  | 0.0089 µM (active) |
| Cc1cn([C@H]2C[C@H](F)[C@@H](CO)O2)c(=O)[nH]c1=O | -5.75% |  |
| NCCNC(=O)c1ccc(Cl)cn1 | -2.71% |  |
| COc1ccc(C(=O)c2ccccc2O)c(O)c1 | 14.9% |  |
| CC(=O)Nc1ccc(OC(=O)c2ccccc2OC(C)=O)cc1 | 12.6% |  |
| CO[C@H]1C=CO[C@@]2(C)Oc3c(C)c(O)c4c(O)c(c(/C=N/N5CCN(C)CC5)c(O)c4c3C2=O)NC(=O)/C(C)=C\C=C[C@H](C)[C@H](O)[C@@H](C)[C@@H](O)[C@@H](C)[C@H](OC(C)=O)[C@@H]1C |  | 15.8 µM (active) |
| Nc1ccc(S(=O)(=O)NCc2ccccc2)cc1 | -10.6% |  |
| CC(C)CCCC(C)N (centres undefined) | 6.57% |  |
| Cc1cc(C)cc(OCC2CNC(=O)O2)c1 (centres undefined) | -6.82% |  |
| COc1ccc(-c2cc(C(F)F)nn2-c2ccc(S(N)(=O)=O)cc2)cc1F | 25.1% |  |
| CC(=O)Oc1ccc(C)cc1 | -2.81% |  |
| NC1CCN(c2nc3c(cc2F)c(=O)c(C(=O)O)cn3-c2ccc(F)cc2F)C1 (centres undefined) | -5.91% |  |
| OC(C#CCN1CCCC1)(c1ccccc1)c1ccccc1 | -3.1% |  |
| CN1CCN(c2c(F)cc3c(=O)c(C(=O)O)cn4c3c2SCC4)CC1 | 9.27% |  |
| CNCCc1ccccn1 | -0.406% |  |

| SMILES | max response | Potency |
| --- | --- | --- |
| CC(=O)O[C@]1(C(C)=O)CC[C@H]2[C@@H]3C=C(C)C4=CC(=O)CC[C@]4(C)[C@H]3CC[C@@]21C | 3.72% |  |
| Nc1nc(Cl)nc2c1ncn2[C@@H]1O[C@H](CO)[C@@H](O)[C@@H]1F | 14.9% |  |
| COP(=O)(OC)OC(c1ccc(Cl)cc1)P(=O)(OC)OC (centres undefined) | 0.577% |  |
| CCCCc1cc2ccccc2c(OCCN(C)C)n1 | -5.86% |  |
| C[C@@H](O)[C@H]1C(=O)N2C(C(=O)O)=C([C@H]3CCCO3)S[C@H]12 | -9.42% |  |
| O=S(=O)(O)c1ccc(O)cc1 | 19.1% |  |
| CCc1oc2ccccc2c1C(=O)c1cc(Br)c(O)c(Br)c1 | -6.8% |  |
| COc1cc(C(=S)N2CCOCC2)ccc1O | 19.6% |  |
| CCc1nn(CCCN2CCN(c3cccc(Cl)c3)CC2)c(=O)n1CCOc1ccccc1 | -8.53% and -14% |  |
| CCOC(=O)c1ccc(N)cc1 | 11.9% |  |
| CCO[C@@H]1O[C@H](C(COCc2ccccc2)OCc2ccccc2)[C@H](OCc2ccccc2)[C@H]1O (some centres undefined) | -9.56% |  |
| COc1cc(NS(=O)(=O)c2ccc(N)cc2)ncn1 | -7.94% |  |
| COc1ccc(S(=O)(=O)N2c3ccc(Cl)cc3[C@@](O)(c3ccccc3Cl)[C@H]2C(=O)N2CCC[C@@H]2C(N)=O)cc1OC | 20.2% |  |
| CCN(CC)CCOc1ccc2c(c1)C(=O)c1cc(OCCN(CC)CC)ccc1-2 |  | 12.6 µM (active) |
| CN(C)CCC[C@@]1(c2ccc(F)cc2)OCc2cc(C#N)ccc21 | -8.84% |  |
| CCOCCn1c(N2CCCN(C)CC2)nc2ccccc21 | -5.27% |  |
| C#C[C@]1(O)CC[C@H]2[C@@H]3CCc4cc(OC)ccc4[C@H]3CC[C@@]21C | -2.6% |  |
| O=C1OC2(c3ccccc31)c1cc(Br)c(O)c(Br)c1Oc1c2cc(Br)c(O)c1Br | -3.43% |  |
| NC(=O)C1(N2CCCCC2)CCN(CCCC(=O)c2ccc(F)cc2)CC1 | 6.95% |  |

From PubChem BioAssay (NCATS)
